The source of these data is PubChem BioAssay (NCI).

Compounds without any hit were thinned out: in the full panel of roughly 83,000, 20% have a hit.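 Percent growth is the endpoint: 0 to 100 indicates growth inhibition (40 means 60% inhibition), 0 means no net growth, and negative values indicate cell death.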 A number with no mark means an inactive call. Activity calls are given as the source filed them. How the source made its calls: active means growth percent below 10; inactive means the rest.

Among the test systems are EKVX NSCLC; SN12C renal; UO-31 renal; ACHN renal; CAKI-1 renal; CCRF-CEM leukemia; MOLT-4 leukemia; TK-10 renal; A498 renal.
Assay in all cases: NCI-60 one-dose screen, 48 h (100 = growth as untreated, 0 = no growth, -100 = all killed)
What all share (conditions): 10 µM unless noted

As to `CC(C)(C)CC(C)(C)NCc1cc(C(C)(C)C)cc(CNC(C)(C)CC(C)(C)C)c1O`, the growth with EKVX NSCLC is 37.2%; in the assay on SN12C renal, 69.3%; in the assay with UO-31 renal it was 27.4%; in the assay on ACHN renal, 37.4%; with CAKI-1 renal, 55.3%; with CCRF-CEM leukemia it was 49.3%. Also, in the assay on MOLT-4 leukemia, the growth is 30.3%.

Regarding `Clc1ccc2c(c1)-n1cccc1C(c1ccc3ccccc3c1)=NC2`, the growth in the assay on EKVX NSCLC was 99.5%; with SN12C renal, 124%; in the assay on UO-31 renal it was 64.8%; in the assay with TK-10 renal, 185%; in the assay with ACHN renal, 91.7%; with CCRF-CEM leukemia, 84.6%.

As to `Cc1cc(O)c(C2=NN(c3ccc(S(N)(=O)=O)cc3)C(c3ccc(Cl)cc3)C2)c(C)c1Cl` (configuration not stated), the growth with EKVX NSCLC was 49.7%; in the assay with SN12C renal it was 36.1%; in the assay on UO-31 renal, 66.6%; in the assay with TK-10 renal, 80%; in the assay with ACHN renal it was 58.7%; in the assay with A498 renal, 87.2%. Besides, the growth with CCRF-CEM leukemia is 11.6%; in the assay on MOLT-4 leukemia, 14.3%.

Take `CCOC(=O)C1=C(C)NC(SCc2nnc(-c3ccc(Cl)cc3)o2)=NC1c1ccc(Cl)cc1` (configuration not stated): the growth with EKVX NSCLC was 80.2%; with UO-31 renal it was 48.7%; in the assay with TK-10 renal it was 77.5%; in the assay with ACHN renal, 64.1%; in the assay with CAKI-1 renal, 61.6%; in the assay on A498 renal, 80.7%. The growth with CCRF-CEM leukemia is 39.7%; in the assay with MOLT-4 leukemia, 7.02% (active).

With `N#Cc1ccc(NC(=O)Nc2nc3ccc(OC(F)(F)F)cc3s2)cc1`, the growth with EKVX NSCLC was -6.94% (active); in the assay on SN12C renal, -4.65% (active); in the assay on UO-31 renal, -2.76% (active); in the assay with ACHN renal it was -10.6% (active); with CAKI-1 renal it was -15.5% (active); in the assay on A498 renal, -28.1% (active). In addition, the growth in the assay with CCRF-CEM leukemia is 3.09% (active); in the assay on MOLT-4 leukemia it was -13.9% (active).

With `CCSc1ccc([C@@H]2[C@@H](O)C(=O)N2c2cc(OC)c(OC)c(OC)c2)cc1`, the growth in the assay with EKVX NSCLC was 52.3%; with SN12C renal, 38.8%; in the assay on TK-10 renal, 77.2%; in the assay on ACHN renal, 32.7%; in the assay on A498 renal, -10.6% (active); with CCRF-CEM leukemia, 11.9%. In addition, in the assay on MOLT-4 leukemia, the growth is 10.8%.

With `CCSc1ccc([C@@H]2[C@@H](N)C(=O)N2c2cc(OC)c(OC)c(OC)c2)cc1`, the growth with EKVX NSCLC was 41%; with SN12C renal, 49.6%; with UO-31 renal it was 49.4%; in the assay with TK-10 renal, 58.9%; in the assay on ACHN renal it was 50.7%; in the assay on A498 renal, 3.94% (active). In addition, the values for the growth with CCRF-CEM leukemia and in the assay on MOLT-4 leukemia were 11.6% and 13.1%, respectively.

In the case of `COc1ccc(/C(=C\c2cc(OC)c(OC)c(OC)c2)C(=O)N2CCCNCC2)cc1`, the growth in the assay with EKVX NSCLC was 104%; with SN12C renal, 106%; in the assay with TK-10 renal it was 101%; with ACHN renal, 109%; in the assay on A498 renal, 99.1%; in the assay on CCRF-CEM leukemia it was 99.9%. Also, the growth with MOLT-4 leukemia was 94.7%.

Consider `Cc1ccccc1N1C(c2ccccc2)=NNC12C=CC(=O)c1c(O)cccc12` (configuration not stated), for which the growth with EKVX NSCLC is 79.7%; in the assay on SN12C renal, 62.2%; in the assay on UO-31 renal, 57.5%; in the assay with TK-10 renal, 116%; with CAKI-1 renal it was 96.9%; in the assay on A498 renal, 76.4%. Besides, the growth was 119% in the assay on CCRF-CEM leukemia and 101% in the assay on MOLT-4 leukemia.

As to `CCOc1ccc([C@@H]2[C@@H](Oc3ccccc3)C(=O)N2c2cc(OC)c(OC)c(OC)c2)cc1`, the growth with EKVX NSCLC is 43.5%; with SN12C renal, 31.4%; in the assay on UO-31 renal, 35.3%; in the assay on TK-10 renal, 48.1%; with A498 renal it was -9.61% (active); in the assay with CCRF-CEM leukemia it was 7.6% (active). Besides, the growth in the assay with MOLT-4 leukemia is 5.59% (active).

For `Cc1n(Cc2ccc3ccccc3n2)cc[n+]1Cc1ccc2ccccc2n1`, the growth in the assay on EKVX NSCLC is 80.7%; with SN12C renal, 77.9%; in the assay with UO-31 renal, 87.3%; in the assay on TK-10 renal it was 80.8%; in the assay with ACHN renal, 103%; in the assay with A498 renal, 88.5%. Also, the growth was 76.2% in the assay with CCRF-CEM leukemia and 98.3% in the assay with MOLT-4 leukemia.

For `O=c1[nH]c2cc(Cl)c(Cl)cc2o1`, the growth was 68.3% with EKVX NSCLC; 95.5% in the assay on SN12C renal; 99.6% in the assay with UO-31 renal; 113% with TK-10 renal; 104% in the assay with ACHN renal; 92.7% in the assay on A498 renal. For the same compound, the values for the growth with CCRF-CEM leukemia and in the assay on MOLT-4 leukemia were 118% and 106%, respectively.

With `O=C1/C(=C\c2cccn2Cc2ccc(Cl)cc2)c2ccccc2N1c1c(Cl)cccc1Cl`, the growth was 62.2% with EKVX NSCLC; 63% in the assay on UO-31 renal; 87.6% with TK-10 renal; 65.7% in the assay on ACHN renal; 75% in the assay with CAKI-1 renal; 98% with A498 renal. Also, the results for the growth in the assay with CCRF-CEM leukemia and in the assay with MOLT-4 leukemia were 82.4% and 75.1%, respectively.

Consider `COc1ccc2c(c1)N(CCO)C1=C(C(=O)OC1)C2c1cccc(Br)c1` (configuration not stated), for which the growth in the assay on EKVX NSCLC is 37.4%; with SN12C renal, 27.3%; in the assay with UO-31 renal, 32.3%; with TK-10 renal it was 60%; in the assay with CAKI-1 renal, 8.86% (active); in the assay on A498 renal it was -1.77% (active). The figures for the growth in the assay on CCRF-CEM leukemia and with MOLT-4 leukemia were 11.7% and 13.9%, respectively.

With `Nc1nc2c(c3ncccc13)C(c1ccccc1)Cc1ncccc1-2` (configuration not stated), the growth in the assay on EKVX NSCLC is 78.8%; in the assay on UO-31 renal it was 61.1%; in the assay with TK-10 renal, 89.9%; with ACHN renal, 84.4%; with CAKI-1 renal, 77.2%; in the assay with A498 renal, 78.2%. Also, the growth with CCRF-CEM leukemia was 72.3%; in the assay on MOLT-4 leukemia, 65.8%.

In the case of `COc1ccc(/C(=C\c2cc(OC)c(OC)c(OC)c2)C(=O)N2CCN(c3ccccc3)CC2)cc1O`, the growth with EKVX NSCLC was 94.7%; in the assay on SN12C renal it was 93.8%; with UO-31 renal it was 69.7%; with TK-10 renal it was 103%; in the assay on ACHN renal, 98.3%; with A498 renal, 94%. In addition, the growth in the assay with CCRF-CEM leukemia is 85.5%; in the assay with MOLT-4 leukemia, 91.3%.

In the case of `N#Cc1c(N)n(C2OC(CO)C(O)C2O)c2ncnc(N)c12` (configuration not stated), the growth in the assay on EKVX NSCLC is -20.3% (active); in the assay on SN12C renal it was 6.49% (active); in the assay with UO-31 renal, -42.1% (active); with TK-10 renal it was -9.6% (active); in the assay with CCRF-CEM leukemia, -45.1% (active).
